According to PubChem BioAssay AID1739 (National Center for Advancing Translational Sciences (NCATS), 2009):
Records with an inconclusive call do not appear. Where a call stands in place of a potency, no number is given. Calls of active or inactive are those of the source. Calls come from the whole dose curve; as a rule, active = well fitted inhibition curve with a large enough effect; inconclusive = small, poorly fitted or top-dose-only effect; inactive = flat fitted curve, though single readings scatter.

Test: Counterscreen Assay for Enhancers of SMN2 Splice Variant Expression: Modulation of SMN1 Expression
Conditions: HEK293 SMN1-luciferase reporter, luminescence, 30-36 h; series mostly up to 22.8 µM
Text: NIH Chemical Genomics Center [NCGC] NIH Molecular Libraries Probe Production centers Network [MLPCN] MLPCN Grant: R03 MH084179-01 Assay Submitter (PI): Elliot Androphy NCGC Assay Overview: Spinal muscular atrophy (SMA) is caused by insufficient levels of the survival motor neuron protein SMN. The SMN locus on chromosome 5q13 contains two inverted copies of SMN called SMN1 and SMN2 which are 99% identical at the amino acid level. SMN1 is a fully functional protein and SMN2 skips exon 7 90% of the time. Skipping of exon 7 produces non-functional protein product. 10% of the SMN2 protein includes exon 7 and is fully functional. In the SMA disease state, mutations in the SMN1 locus are the cause of the disease state. Because only 10% of SMN2 is of the fully functional form, it is not sufficient to overcome the deficiency produced by the loss of the SMN1 product. A therapy that either increase the amount of SMN2 product made or to increase the inclusion of exon 7 has been proposed for the treatment of SMA. We have designed an assay to identify small molecules that can increase the amount of functional SMN2 product by appending a luciferase reporter gene after the native SMN2 gene, such that inclusion of exon 7 in the expressed product places the luciferase sequence in frame, thus generating functional luciferase enzyme. […]

Row | Compound | Potency
1 | CCc1ccc2nc(N3CCC(C(=O)N4CCC5(CC4)OCCO5)CC3)sc2c1 | inactive
2 | CC[C@]1(O)CC(O[C@@H]2CC(N(C)C)C(O)C(C)O2)c2c(cc3c(c2O)C(=O)c2c(O)cccc2C3=O)C1C(=O)OC (some centres not stated) | 1120 nM (active)
